Experimental data published in the supplement of paper PMC11417369.
± gives the standard deviation of the averaged measurements. Over roughly 25,000 sequences, “ln(normalized median fluorescence intensity)” has its median near 8.6; the highest 2% begin near 10. This excerpt belongs to a sample that is enriched for the highest values.

The sequences below were run on PfAP2-EXP AP2 domain (GST-tagged) (assay: gcPBM binding intensity (ln(normalized median fluorescence intensity)); higher = stronger DNA binding).
How it was run: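 Binding intensity is the highest Masliner-normalised natural-log median intensity over replicate spots in either probe orientation. To obtain it, GST-tagged P. falciparum DNA-binding domains made in E. coli were incubated for 1 h on an Agilent 4 × 180k array of primer-extended double-stranded 36-bp intergenic genomic probes plus negative controls. Detection used Alexa488 anti-GST antibody with scanning at 488 nm.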

| Sequence | gcPBM binding intensity (ln) |
| --- | --- |
| TCTGGCATATAATATTGTACACATATATATATATAT [XGTACX_site8182] | 10.2 ± 0.33 |
| TAAAAATATTTTCATTGTACATATATATAAATATAT [XGTACX_site1123] | 8.4 ± 0.33 |
| TAATGAAAAAATAAAAGAATAAATAAATAAATAAAT [TGCATGCA_negctrl_site130] | 8.77 ± 0.3 |
| ATAATAATTTAATACATACACACGTATATCTTTTTT [CACACA_site2041] | 8.45 ± 0.4 |
| ATATTAAACAAACACACACACATATATATATATATA [CACACA_site3383] | 10.2 ± 0.26 |
| TTGTTGATTGTTATTTATCATTAGATGTAAAATATG [CACACA_negctrl_site927] | 8.39 ± 0.3 |
| CTCAACATATACGTAACACACATATATATATATATA [CACACA_site3838] | 10.2 ± 0.41 |
| GCCATAAAAATATATACACACATAAAAAAAAATTAT [CACACA_site1176] | 8.36 ± 0.53 |
| TAATTAAAATCATATACACACCCATATATATATATA [CACACA_site8524] | 10 ± 0.25 |
| CATACATACAGACACACACACATATATATATATATA [CACACA_site2920] | 10.1 ± 0.35 |
| GCATAAATTATCATAACATAAATATAAAAATATAAT [GTGCAC_negctrl_site55] | 8.36 ± 0.37 |
| CATTTTAAAGAAAATACACACAAAAATAGATATATA [CACACA_site6773] | 8.66 ± 0.38 |
| CATGTATTTTATATTACACACTAATATTATAGATAT [CACACA_site6819] | 8.27 ± 0.28 |
| AAACTTTTTTTAAAAACACACATATATATTTATATA [CACACA_site4092] | 8.36 ± 0.41 |
| TATATATATATATACACACACACACCCATATATATA [CACACA_site2538] | 10.2 ± 0.24 |
| AAAAAAAAAAAAAATACACACACATATATATATATA [CACACA_site8698] | 10.1 ± 0.26 |
| TATTTATTCTCCAACACACACACATATATATATATA [CACACA_site2894] | 10.1 ± 0.43 |
| TATATATATATGTATACACACATATGTATGTTATGT [CACACA_site4053] | 9.65 ± 0.28 |
| GTATATAATTATATATGTACTAAATAAATATTTTTA [XGTACX_site6062] | 8.29 ± 0.39 |
| ATATATATATATATATGTACATACATATTGTTTGGT [XGTACX_site2284] | 10.3 ± 0.76 |
| TATATGAAGCTATAGACACACATATAAAAATATAAT [CACACA_site4850] | 8.64 ± 0.47 |
| AAATGCGCCATGTGTACACATATATATATATATATA [CACACA_site4649] | 10.3 ± 0.33 |

| Sequence | gcPBM binding intensity (ln) |
| --- | --- |
| TTTATTTTTTGTGGCACACAGAAGAAACAAGAACAA [CACACA_site1696] | 9.12 ± 0.35 |
| TATGTATATTTTTTTGTGCACATATATATATATATA | 10.2 ± 0.26 |
| ATATTGAATTCCAACACATGCAAAACTTTCGGTTTT [TGCATGCA_site485] | 8.8 ± 0.38 |
| TTAAAGGGAATGTATACACACGTTTCTCTATGTTAT [CACACA_site4793] | 8.59 ± 0.31 |
| ACATATTAAAATATATGTACATAAAATATGAAAAAA [XGTACX_site5869] | 8.82 ± 0.3 |
| ATATATATATATATATGTACATAATTAATAGCATAT [XGTACX_site1428] | 10.2 ± 0.36 |
| GTATGTTTGTTATGCACACAAATGCATCTTATTTCC [CACACA_site2690] | 8.96 ± 0.28 |
| TAGTAATATGTATCCATACACACATACATTTTATTT [CACACA_site873] | 8.52 ± 0.41 |
| AAAAAAAAAAAAAAATATAAATATATATATATATAT [GTGCAC_negctrl_site28] | 10 ± 0.28 |
| CTTAAAAAAATATATTGTACATATATATATACAACT [XGTACX_site1281] | 8.33 ± 0.3 |
| TGTTATATATGTAATTGTACACTTATACAAAATTAT [XGTACX_site6350] | 8.52 ± 0.22 |
| ATGATTTGTCTGAAATGTACATATATATATATATAT [XGTACX_site5247] | 10.3 ± 0.47 |
| TATATCTGTATCATTACACACATGTATACTTATTTG [CACACA_site6134] | 8.74 ± 0.43 |
| ACAAATAAATATATATGTACATATATTTTTTTATTT [XGTACX_site2989] | 8.56 ± 0.37 |
| TATATATATATATATTGTACATTTTTTTTTTTTTTT [XGTACX_site7891] | 10.1 ± 0.23 |
| TTTTCCTTATATTATGCATGCAGGGTTTGACATTAT [TGCATGCA_site826] | 10.3 ± 0.34 |
| AATTTTTAGTATATAACATAAAATAAAATAAAATAA [GTGCAC_negctrl_site696] | 8.47 ± 0.38 |
| GGTATACGCAAGTATACACACATATATATATATATA [CACACA_site3240] | 10.1 ± 0.47 |
| CCTATAATAAATAATACACACATATTGTAAATATAT [CACACA_site7496] | 8.46 ± 0.53 |
| ATGTAGGTTAATTATTGTACGTAGGGGGTGTATATT [XGTACX_site3973] | 10.2 ± 0.48 |
| TACATTGTATACATATGTACACATATATATATATAT [XGTACX_site6174] | 10.1 ± 0.4 |
| TTAACAAAATATAGCACACATAAATATATATTTATG [CACACA_site351] | 8.66 ± 0.33 |
